Experimental findings from PubChem BioAssay (NCI) are described below.

Compounds without any hit were thinned out: in the full panel of roughly 79,000, 15% have a hit. Unmarked numbers belong to inactive results. Active and inactive are the calls of the source. No stated cut-off is given here; in the data, active means growth inhibition above about 70%; inactive means the rest.

This test is described as follows: NCI Yeast Anticancer Drug Screen. Data for the mlh1 rad18 strain (AID 175). Conditions: S. cerevisiae mlh1 rad18 strain growth inhibition; at 50.0 µM; hits give high values. The method, then:
Growth inhibition of yeast strains with defined genetic alterations is measured as a screen for potential anti-cancer activity. Selected strains with alterations in DNA damage repair or cell cycle control were exposed to compounds and growth inhibition was measured relative to vehicle treated controls. The strain used in this assay is mlh1 rad18
With `CCCCCCCC(=O)CC(C)C`, the growth inhibition is 6.65%.
The same measure for `CC1=C(CN(CC(=O)O)CC(=O)O)C(=O)C(C(C)C)=C/C1=C(\c1ccccc1S(=O)(=O)O)c1cc(C(C)C)c(O)c(CN(CC(=O)O)CC(=O)O)c1C`: -8.7%.
The same measure for `CCOC(=O)c1cccc(C(=O)OCC)n1`: -14.6%.
The same measure for `CC(=O)Oc1c2oc3cc(O)c(O)cc3c2c(OC(C)=O)c2oc3cc(O)c(O)cc3c12`: -29.1%; for `CN(C)CCC(O)c1ccccc1` (stereo not given): -22.6%.
For `O=c1cc(NCc2cccc3ccccc23)[nH]c(=O)[nH]1`, the growth inhibition is -7.1%.
The same measure for `CSc1nc(N(C)C)c2[nH]c(C)nc2n1`: 31.6%; for `CCN1C(=O)C(=O)C(CC)(CC)C1=O`: -13.6%; for `O=C1CCCNc2c(Br)cc(Br)cc21`: 14.8%.
As to `Nc1ccc(S(=O)(=O)N/N=C/c2ccco2)cc1`, the growth inhibition was -15.1%.
On to `Nc1nc(-c2ccc(F)cc2)cc(-c2cc(-c3ccc(F)cc3)nc(N)n2)n1`, for which the growth inhibition is 2.15%.
The same measure for `COc1ccc2nc3cccc([N+](=O)[O-])c3c(NCCC(=O)O)c2c1`: 25.8%; for `O=c1c(Br)c(-c2ccccc2Br)[nH]c2ccccc12`: -13.9%.
In the case of `CC(C)(C)OC(=O)NCCc1ccc(N)cc1`, the growth inhibition is -10.2%.
The same measure for `CCOC(=O)[n+]1c(C)ccc2ccccc21`: -13.8%; for `Cc1ccc(N=Cc2cc(Br)ccc2O)cc1Cl`: 96.8% (active); for `Cc1ccc2c(C)cc(=O)n(C)c2c1`: 15.1%.
With `COC1=NO[C@@H]2C=CO[C@H]12`, the growth inhibition was 9.95%.
Regarding `CCOC(=O)CC(=O)C(=O)NNC1=NCCN1`, the growth inhibition is 15.2%.
Consider `N#CCC(=O)N1CCc2ccccc2C1`, for which the growth inhibition was 14.2%.
The same measure for `Cc1cc(=NO)cc(C)n1O`: 7.85%; for `OCCN(Cc1ccccn1)Cc1ccccn1`: 9%.
As to `Cc1ccc2c(c1)[nH]c(=S)n2C=C1C(=O)CC(C)(C)CC1=O`, the growth inhibition is -9.25%.
The same measure for `Nc1ccc(-c2nc3ccc(N)cc3[nH]2)cc1`: -18.2%; for `CCCCCCCCCCCNc1ncnc2[nH]ncc12`: 9.8%.
The same measure for `Fc1ccc(F)c(C2SCc3nc4ccccc4n32)c1` (stereo not given): 24.6%; for `Cc1c2ccccc2nc(CSc2n[nH]c(=S)s2)[n+]1[O-]`: 20%; for `CN=C(NC#N)NCc1ccccc1`: 8.45%.
With `Cc1cc(C)c(OCC(O)CO)c(C)c1` (stereo not given), the growth inhibition was -8.8%.
As for `CC(=O)CC1(O)C(=O)C(C(C)(C)C)=CC2(C(C)(C)C)OC12` (stereo not given), the growth inhibition was 0.25%.
As to `N#CC(C#N)=CC(C#N)C#N`, the growth inhibition is -11.7%.
The same measure for `C=C(CCCCCCCCC)CC(=O)SCCNC(=O)CCNC(=O)C(O)C(C)(C)COP(=O)(O)OP(=O)(O)OCC1OC(n2cnc3c(N)ncnc32)C(O)C1OP(=O)(O)O` (stereo not given): 0.4%.
The same measure for `Cc1cc(O)c(C(C)C)cc1N=O`: 6.35%; for `COc1cc2c(-c3cc(OC)c(OC)c(OC)c3)cc(C)[n+](C)c2cc1OC`: 1.8%; for `CCCC(CCC)(C(=O)O)C(=O)O`: 11.5%.
As for `COC(=O)CCC(=O)c1ccc2c(c1)CCC2`, the growth inhibition was 7.65%.
The same measure for `O=C(CC(c1ccccc1)N1CCCCC1)OCC1CCCO1` (stereo not given): 14.3%.
The same measure for `[N-]=[N+]=CC(=O)C1OC1c1ccc2ccccc2c1` (stereo not given): 22.9%; for `c1ccc([P+](CC[P+](c2ccccc2)(c2ccccc2)c2ccccc2)(c2ccccc2)c2ccccc2)cc1`: -16.4%.
The same measure for `CCC(=O)Oc1ccc(OCc2ccccc2)cc1`: -25.9%.
